Measurements from PubChem BioAssay.

Test: inhibitors of PAF-induced NFkB signaling in CF airway cells, dose response, cell-based, uHTS hits, panel, cytotoxicity readout (AID 624344)
Conditions: CF bronchial epithelial cells, PAF-induced NFkB reporter inhibition, with PAF, run 1; at 79 µM (top of the series) unless noted

SMILES	inhibition [%]
Clc1cccc(Nc2ncnc3ccc(Br)cc23)c1	109
CCc1c(C)nc2ccc(Br)cc2c1SCCC#N	105
CC(C)CN=C(NS(=O)(=O)c1ccccc1)C(Cl)(Cl)Cl	102
Cc1[nH]nc2nc(SCC(=O)NCCC3=CCCCC3)n(-c3ccc(Br)cc3)c(=N)c12	100
c1cc2[nH]snc2c2nc(C3CC3)nc12	101
Cc1[nH]nc2ncc(C(=O)c3ccccc3O)cc12	109
CCOc1ccc(-n2c(C)c(C(C)=O)c3cc(O)ccc32)cc1	90
O=C(/C=C/c1cccc([N+](=O)[O-])c1)n1cnc2ccccc21	102
Cn1c(Oc2ccc(Cl)cc2)c(C=O)c2ccccc21	104
COc1cccc(-c2nnc3sc(C4CCCCC4)nn23)c1	111
Oc1ccc(CCNc2ncnc3ccc(Cl)cc23)cc1	113
FC(F)(F)c1nnc2c(Sc3ccc(Cl)cc3)nc3ccccc3n12	98
COc1ccc(-c2cncnc2-c2ccc(OC)cc2O)cc1	101
COC1(OC)C=CC(=O)C=C1NC(=O)c1ccccc1OC(C)=O	101
NC(=O)N/N=C/c1c(Sc2nnnn2-c2ccccc2)nc2ccccn2c1=O	103
Cn1nnnc1Sc1ncnc2scc(-c3ccc[nH]3)c12	66.8
COc1ccc2cc(C(N)=O)c(=Nc3ccc(C)cc3)oc2c1	87.6
CC(C)Nc1ncnc2ccc(Br)cc12	118
O=C(Nc1nc2ccc(F)cc2s1)C1CCN(S(=O)(=O)c2cc([N+](=O)[O-])ccc2Cl)CC1	105
COc1cccc(NC(=O)Nc2nnc(CC(=O)NCc3ccccc3)s2)c1	79.8

Test: as above
Conditions: CF bronchial epithelial cells, PAF-induced NFkB reporter inhibition, with PAF, run 2; at 79 µM (top of the series) unless noted

SMILES	inhibition [%]
COc1cc2cncc(Cc3ccc(Cl)cc3)c2cc1OC	109
COc1ccc(-c2cn[nH]c2-c2ccc(O)cc2O)cc1	112
COc1ccc2[nH]c3c(c2c1)CCNC3=O	103
Clc1cncc(Cl)c1N/N=C/c1ccncc1	118
Cc1cccc(Nc2ncnc3ccc(Br)cc23)c1	110
COc1ccc(Cc2nnc(SCc3ccc([N+](=O)[O-])cc3)o2)cc1	97.4
Cc1ccc2nc(C(F)(F)F)c(C#N)c(N)c2c1	106
CN1CCN(c2ncnc3scc(-c4ccccc4Cl)c23)CC1	100
CCCN(CCC)c1ncnc2nc[nH]c12	108
CCN(CC)S(=O)(=O)c1ccc(NC(=O)Nc2cccc(C(F)(F)F)c2)cc1	99.2
O=[N+]([O-])c1ccc2ncnc(N3CCN(Cc4ccc5c(c4)OCO5)CC3)c2c1	91.3
OCCCNc1ncnc2scc(-c3ccc(Cl)cc3)c12	103
C=C(C)COc1ccc(-c2[nH]ncc2-c2ccc(OC)cc2)c(O)c1	105
CC(C)c1nc(NCCO)c(C#N)c2c1CCCC2	103
CC(=O)c1cccc(NC(=O)Nc2cccnc2)c1	93.2
Nc1ncnc(NCc2ccc(F)cc2)c1[N+](=O)[O-]	98.9
COc1ccc(-c2cc(=O)oc3c(C)c(OC(=O)c4cccs4)ccc23)cc1	93

SMILES	inhibition [%]
O=C(Nc1cccc2[nH]ncc12)c1ccc(F)cc1	95.5
CCN1CCN(Cc2ccc(NC(=O)c3ccc(C)c(NC(=O)C(=O)c4c[nH]c5ccccc45)c3)cc2C(F)(F)F)CC1	112
CCn1c(Oc2ccccc2F)nc2c1c(=O)n(C)c(=O)n2C	96.5
Clc1cccc(Nc2ncnc3ccc(Br)cc23)c1	104
CCc1c(C)nc2ccc(Br)cc2c1SCCC#N	113
CC(C)CN=C(NS(=O)(=O)c1ccccc1)C(Cl)(Cl)Cl	112
Cc1[nH]nc2nc(SCC(=O)NCCC3=CCCCC3)n(-c3ccc(Br)cc3)c(=N)c12	111
c1cc2[nH]snc2c2nc(C3CC3)nc12	118
Cc1[nH]nc2ncc(C(=O)c3ccccc3O)cc12	92.1
CCOc1ccc(-n2c(C)c(C(C)=O)c3cc(O)ccc32)cc1	88.2
O=C(/C=C/c1cccc([N+](=O)[O-])c1)n1cnc2ccccc21	111
Cn1c(Oc2ccc(Cl)cc2)c(C=O)c2ccccc21	109
COc1cccc(-c2nnc3sc(C4CCCCC4)nn23)c1	104
Oc1ccc(CCNc2ncnc3ccc(Cl)cc23)cc1	106
FC(F)(F)c1nnc2c(Sc3ccc(Cl)cc3)nc3ccccc3n12	109
COc1ccc(-c2cncnc2-c2ccc(OC)cc2O)cc1	93.5
COC1(OC)C=CC(=O)C=C1NC(=O)c1ccccc1OC(C)=O	113
